Assay results reported in PubChem BioAssay AID624330 (Southern Research Specialized Biocontainment Screening …, 2012).
Among all 340,000 compounds or so, about 2,100 (0.62%) were called active.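 Rule for the calls: active = first-screen hits whose inhibition reached a set limit at any dose in the follow-up dose series; inconclusive = inhibition above the set first-screen limit but never retested; inactive = the rest.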 Not all results are given here. Potency and affinity values are given separately.

Target: Rac GTPase-activating protein 1 (Homo sapiens) (UniProt Q9H0H5)
Experiment: MgcRacGAP GTPase-activating activity inhibitors, confirmation, biochemical, ADP Hunter fluorescence, primary and confirmatory (AID 624330);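 note: fluorescence reports GDP produced by GAP-driven GTP hydrolysis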
Details: MgcRacGAP-stimulated Rac1 GTP hydrolysis, at 30 µM, stronger effect = higher value, GST-tagged Rac1 F28L mutant substrate

Sequence of Rac GTPase-activating protein 1 (Homo sapiens) (Q9H0H5 whole entry, looked up): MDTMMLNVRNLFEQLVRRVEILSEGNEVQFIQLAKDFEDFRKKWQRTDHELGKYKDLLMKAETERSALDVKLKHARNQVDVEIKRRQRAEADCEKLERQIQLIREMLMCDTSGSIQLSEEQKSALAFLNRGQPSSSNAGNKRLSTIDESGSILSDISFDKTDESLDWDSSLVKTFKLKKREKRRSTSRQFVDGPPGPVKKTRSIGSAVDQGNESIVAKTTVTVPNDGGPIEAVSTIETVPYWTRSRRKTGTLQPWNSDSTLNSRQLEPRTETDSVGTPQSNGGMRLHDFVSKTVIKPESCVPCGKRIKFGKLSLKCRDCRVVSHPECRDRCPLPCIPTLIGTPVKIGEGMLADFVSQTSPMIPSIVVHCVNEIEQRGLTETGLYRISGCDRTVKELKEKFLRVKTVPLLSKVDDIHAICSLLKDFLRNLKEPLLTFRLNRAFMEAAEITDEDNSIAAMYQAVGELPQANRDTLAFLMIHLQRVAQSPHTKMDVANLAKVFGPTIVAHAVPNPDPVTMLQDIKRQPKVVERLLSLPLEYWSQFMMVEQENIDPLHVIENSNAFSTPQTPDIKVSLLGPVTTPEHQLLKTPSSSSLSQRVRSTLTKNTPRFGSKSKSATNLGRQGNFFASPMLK

inhibition, inactive:
O=C(Nc1ccc(Cl)cc1)C(c1ccccc1)N1CCOCC1 (stereo not given) 1.96%, COC1=C(Nc2ccc(C)cc2)C(=O)c2ccccc2C1=O 6.66%, COC1=C(Nc2ccccc2)C(=O)c2ccccc2C1=O 11.3%, Nc1nc(COc2ccc(Cl)cc2)cs1 5.42%, O=C(Nc1ccc2c(c1)OCCO2)C1CC(O)CN1C(=O)Nc1ccccc1 (stereo not given) 5.39%, Cc1cc(C(=O)NNC(=O)/C=C/c2ccccc2Cl)c(C)o1 6.81%, Cc1cc(C(=O)NNC(=O)/C=C/c2ccc(F)cc2)c(C)o1 0.14%, COc1cccc(-c2cc(C(=O)Nc3cccnc3)no2)c1 3.22%, Cc1c(Cl)cccc1NC(=S)NCc1cccs1 5.46%, COCC(=O)NC1CCN(S(=O)(=O)c2ccc(C(=O)O)cc2)CC1 3.4%, COc1cc2cnc(-c3ccccc3)c(C(=O)c3ccc(F)cc3)c2cc1OC 6.22%, Cc1ccc(N=Nc2c(N)nn3c(C)cc(C)nc23)cc1 7.06%, Nc1nn2c(-c3ccccc3)cc(=O)[nH]c2c1N=Nc1ccc(Br)cc1 4.26%, Cc1cc(C)n2nc(N)c(N=Nc3ccc(Cl)cc3)c2n1 8.06%, Cc1cc(C)n2nc(N)c(N=Nc3ccccc3)c2n1 13.3%, COc1ccc(C(=O)NNC(=O)CSc2ccccc2)cc1 0.63%, Cc1ccc(N(CC(=O)N2CCN(C3CCCCC3)CC2)S(=O)(=O)c2cccnc2)cc1 -4.65%, N#CC(C#N)=C1C(=O)N(CCN2CCCCC2)c2ccccc21 -11.4%, O=C(CSc1nc(NS(=O)(=O)c2ccccc2)cc(=O)[nH]1)Nc1ccc(Cl)cc1 -0.7%, NS(=O)(=O)c1ccc(CCNC(=O)CN2CCC(Cc3ccccc3)CC2)cc1 6.03%, NS(=O)(=O)c1ccc(NC(=S)N2CCC(Cc3ccccc3)CC2)cc1 18.2%, Cc1ccc(OCC(=O)NNC(=O)C2CC(=O)N(c3ccc4c(c3)OCCO4)C2)cc1 (stereo not given) 6.61%, O=C(CCc1nnc(CCCCc2ccccc2)o1)NCc1cc(F)ccc1F 9.91%, Cn1c(CCC(=O)OCC(=O)Nc2ccc(Oc3ccccc3)cc2)nc(=O)c2ccccc21 2.65%, CC(C)Cc1n[nH]c(=O)[nH]1 4.75%, COc1cc(/C=C2\SC(=N)N(c3ccc(F)cc3)C2=O)ccc1O 20.9%, O=C1NC(=O)/C(=C/c2cccc(O)c2)N1 5.03%, COc1ccc(C=C2NC(=O)NC2=O)cc1O 10.9%, COc1ccc(C=C2SC(=O)NC2=O)cc1OC 6.99%, O=C1NC(=O)C(=Cc2ccccc2)N1 -1.98%, CCN(CC)c1ccc(/C=C2\NC(=O)NC2=O)cc1 30.9%, CC1(C)CC(=O)C(C=NCCN2CCN(C(=O)c3ccc(F)cc3)CC2)=C(O)C1 0.28%, COc1ccccc1CN1CC(C(=O)NCc2nccn2C)CCC1=O (stereo not given) 10.1%, COC(=O)[C@@]12CCCN1[C@H](c1ccc(-c3ccccc3)cc1)[C@H]1C(=O)N(C)C(=O)[C@H]12 8.21%, COc1ccc(CCNC(=O)Cn2ccc3c(OC)cccc3c2=O)cc1OC 8.24%, CCOC(=O)C1=C(COC(=O)/C=C/c2cccc(Br)c2)NC(=O)NC1C (stereo not given) 2.35%, Cc1cccc(C)c1-n1nnnc1C1(Nc2ccccc2)CCCCC1 8.6%, CN(C(=O)c1ccc(NC(=O)Cc2cccc(NC(=O)C3CCCN(C(=O)C4CCCC4)C3)c2)cc1)C1CCCC1 (stereo not given) 8.78%, CC(=O)c1ccc(OCC(=O)N2CCCC(Nc3ccc(C)c(C)c3)C2)cc1 (stereo not given) 14.3%, CC(=O)c1ccc(C(=O)N2CCCC(Nc3ccccc3)C2)s1 (stereo not given) 7.53%, COc1ccc(OCC(=O)N2CCCC(Nc3ccc(C)c(C)c3)C2)cc1 (stereo not given) 14.3%, COc1ccc(C(=O)N2CCCC(Nc3ccc(C(C)C)cc3)C2)c(OC)n1 (stereo not given) 2.96%, CC(=O)c1ccc(C(=O)N2CCCC(Nc3ccc(C(C)C)cc3)C2)s1 (stereo not given) -45.7%, COc1cc(OC)cc(C(=O)NCC2CCCN(C(=O)c3csc(C(C)C)n3)C2)c1 (stereo not given) 8.24%, COc1ccc(NC2CCCN(C(=O)c3cccnc3)C2)cc1 (stereo not given) 26.2%, Cc1ccc(C(=O)N2CCCC(Nc3ccc(C(C)C)cc3)C2)cn1 (stereo not given) 7.62%, CC(C)(C)c1ccc(C(=O)NCCCN2CCN(CCCNC(=O)c3ccc(C(C)(C)C)cc3)CC2)cc1 0.51%, COC(=O)C1=C(O)C(C(=O)OC)C(c2ccc(C)cc2)C(C#N)(C#N)C1c1ccc(C)cc1 (stereo not given) 6.45%, COc1ccc(/C=C/C(=O)Nc2cc(C(F)(F)F)ccc2Cl)cc1 0.39%, CCOC(=O)C1=C(C)NC(C)=C(C(=O)OCC)C1c1cccc([N+](=O)[O-])c1 10.8%, O=C(c1cccc(N2CCCC2=O)c1)N1CCN(c2ccccc2)CC1 10.3%, COCCN(C(=O)Cc1coc2cc(C)c(C)cc12)c1c(N)n(Cc2ccccc2)c(=O)[nH]c1=O 0.31%, CCCC(C(=O)N(C)CC(=O)Nc1ccc(N2CCOCC2)cc1)c1ccccc1 (stereo not given) 7.2%, CCNC(=S)N(Cc1cc2c(C)ccc(C)c2[nH]c1=O)C1CCCC1 3.17%, COc1ccc(C(=O)N2CCCC(Nc3ccc(C)c(C)c3)C2)cc1 (stereo not given) 16.9%, COc1ccc(C(=O)N2CCCC(Nc3ccc(F)cc3)C2)c(OC)c1 (stereo not given) 5.24%, COc1ccc(NC2CCCN(C(=O)CSc3ccncc3)C2)cc1 (stereo not given) 31.3%, COc1ccc(NC2CCCN(C(=O)c3ccc4[nH]c(C)c(C)c4c3)C2)cc1OC (stereo not given) 12.8%, Cc1nc(C(=O)N2CCCC(Nc3ccc(C)c(C)c3)C2)cs1 (stereo not given) 13.6%, COc1ccc(NC2CCCN(C(=O)C3(C)CCCCC3)C2)cc1OC (stereo not given) -45.5%, CSc1nc(C(=O)N2CCCC(Nc3ccc(C)c(C)c3)C2)cs1 (stereo not given) 13.4%, Cc1cc(C(=O)N2CCCC(Nc3ccccc3)C2)c2ccc(F)cc2n1 (stereo not given) 12.7%, CC(CC(=O)Nc1ccc(S(=O)(=O)N2CCOCC2)cc1)c1ccccc1 (stereo not given) 3.54%, Cc1cc(Cl)ccc1NC(=S)N1CCN(C(=O)c2ccco2)CC1 5.96%, Cc1ccc(S(=O)(=O)NN=Cc2c(O)ccc3ccccc23)cc1 11.4%, O=C(NCCc1ccccc1)C1CCC(CNS(=O)(=O)c2ccc(F)cc2)CC1 (stereo not given) 6.44%, O=C(CSc1nnc(CNC(=O)c2ccco2)o1)Nc1ccc(F)cc1 -2.84%, Cc1ccc(N/C(CSC(N)=O)=N/S(=O)(=O)c2ccccc2)cc1 4.14%, Cc1cc(C=O)c(C)n1-c1cc(C(F)(F)F)ccc1N1CCOCC1 5.1%, CCn1nc(C)cc1C(=O)N1CCCC(Nc2ccc(C(C)C)cc2)C1 (stereo not given) 9.28%, CCn1nc(CC(C)C)cc1C(=O)N1CCCC(Nc2ccc(F)cc2)C1 (stereo not given) 1.25%, CCN(CC)c1ccc(S(=O)(=O)N2CCOCC2)cc1NC(=O)C1CC1 6.61%, Cc1ncc(S(=O)(=O)C(C)(C)C)c(N)n1 4.93%, O=C(COC(=O)/C=C/c1cccs1)NC(=O)Cc1ccccc1 9.86%, Nc1ccccc1SCc1ccccc1 3.68%, Nc1ccccc1SC/C=C/CSc1ccccc1N 17.8%, CC1(C)CC(=O)C2=C(C1)NC(=O)NC2c1ccc(Cl)cc1 (stereo not given) 9.51%, COc1ccc(NC(=O)C2CC(c3ccc(Cl)cc3)=NO2)cc1OC (stereo not given) -3.14%, COC(=O)C1CCN(C(=O)Cn2nnc(-c3ccccc3)n2)CC1 5.24%, CC(C)/C=C1\CC/C(=C\c2ccc(N(C)C)cc2)C1=O 6.52%, CN(C)c1ccc(/C=C2\CCC/C(=C\c3ccccc3)C2=O)cc1 10.2%, Cc1ccc(S(=O)(=O)N2CCCCC2)cc1NC(=O)CSc1nnc(C2CC2)n1N 4.18%, Cc1cc(C(=O)NCC(=O)OCC(=O)NCCc2ccccc2)ccc1[N+](=O)[O-] -1.11%, COc1ccc(F)cc1C(=O)C1CCCN(Cc2ccc3c(c2)OCCO3)C1 (stereo not given) 4.09%, CC(C)NC(=O)C1CCN(Cc2cccc(OCc3ccccc3)c2)CC1 6.52%, COc1ccc(-c2n[nH]c(C)c2-c2cnn(-c3ccccc3)c2)c(O)c1C 6.48%, COc1ccc(-c2onc(C)c2-c2cnn(-c3ccccc3)c2)c(O)c1C 5.03%, CC(C)(C)NC(=O)COc1coc(CN2CCN(Cc3ccccc3)CC2)cc1=O -6.74%, Cc1ccc(OCC(=O)Nc2ccc(N3CCCC3)cc2)cc1C 7%, CCN(CC)c1ccc(S(=O)(=O)N2CCOCC2)cc1NC(=O)CN1CCc2ccccc2C1 6.44%, Cc1ccc(S(=O)(=O)N(C)C)cc1NC(=O)CN1CCCC1 3.96%, Cc1ccc(S(=O)(=O)N2CCOCC2)cc1NC(=O)CN1CCN(C)CC1 4%, Cc1ccc(S(=O)(=O)N(C)C)cc1NC(=O)CN1CCN(Cc2ccccc2)CC1 1.33%, CCN(CC)c1ccc(S(=O)(=O)N2CCOCC2)cc1NC(=O)CSc1ccccc1 1.35%, Cc1ccc(F)cc1NC(=O)CN1CCN(Cc2ccccc2)CC1 -0.43%
